# hgDAF-12 ag = agonists of H. glycines DAF-12 nuclear receptor. actives 1.8% (n = 370,000). HEK293 GAL4-hgDAF12 UAS-luciferase reporter, agonist luminescence; normalized to butyrate control. activation, % at 6.8 µM. AID 687014;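 active = activation above a cutoff set at the mean of all screened compounds plus 3 SD, cut at about 10% in these data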
# NF-kB neuron act = compounds increasing NF-kB expression in human neuronal cells. fold change at 12.5 µM. NF-kB reporter expression; active compounds read high. actives 1.6% (n = 190,000); in the data active = fold change above about 3.3
# APP 5'UTR act = APP 5'UTR luciferase reporter activation; SH-SY5Y APP 5'UTR luciferase reporter, luminescence; zero percent = DMSO vehicle wells; AID 1276; actives 1% (n = 190,000); activation, % at 2 µM;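 active = activation above a set limit, based on mean plus 3 SD of controls, cut at about 140% in these data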
# hcDAF-12 act = activates DAF-12 receptor from parasite H. contortus. activation, % at 6.8 µM. actives 1.4% (n = 370,000). HEK293 hcDAF-12 lit1-tk-luc reporter, luminescence; 0% DMSO, 100% Δ7-dafachronic acid;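 active = activation above the mean of all tested compounds plus 3 SD, cut at about 5.5% in these data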
# ssDAF-12 act = S. stercoralis DAF-12 activation, primary screen; activation, % at 6.8 µM; actives 1% (n = 370,000); HEK293 ssDAF-12/GRIP1 lit1-tk-luc reporter, luminescence; % of 3 µM dafachronic acid response;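 active = activation above the mean over all tested compounds plus 3 SD, cut at about 0.9% in these data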
# LXR ag = counter-screen for hcDAF-12 agonists: agonists of human LXR-beta. shares compounds with hcDAF-12 act. HEK293 Gal4-LXR tk-luc reporter, luminescence, 24 h; normalized: DMSO 0%, positive control 100%. activation, % at 6.8 µM. 3,400 tested, under 10 active. AID 743027;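 active = mean percent activation of the reporter above a cutoff set as the average over tested compounds plus their standard deviation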
# Target sequence (P55055 whole entry, looked up, the tested form may be a part): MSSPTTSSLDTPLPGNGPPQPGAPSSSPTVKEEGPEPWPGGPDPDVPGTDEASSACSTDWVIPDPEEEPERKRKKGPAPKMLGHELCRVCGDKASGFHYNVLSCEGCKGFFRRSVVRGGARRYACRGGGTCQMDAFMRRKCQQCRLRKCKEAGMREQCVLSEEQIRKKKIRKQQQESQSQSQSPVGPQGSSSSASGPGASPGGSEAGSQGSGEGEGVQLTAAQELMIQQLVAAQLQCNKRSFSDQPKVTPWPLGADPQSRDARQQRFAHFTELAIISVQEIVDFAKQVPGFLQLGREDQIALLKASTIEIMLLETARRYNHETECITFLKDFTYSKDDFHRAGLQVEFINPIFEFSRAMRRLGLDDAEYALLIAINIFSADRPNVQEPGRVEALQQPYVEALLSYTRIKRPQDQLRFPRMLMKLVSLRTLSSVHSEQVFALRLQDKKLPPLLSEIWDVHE
# hcDAF12 ag = confirmation of H. contortus DAF-12 agonists; shares compounds with hcDAF-12 act; HEK293 hcDAF-12 lit1-tk-luc reporter, luminescence; % of Δ7-dafachronic acid response; activation, % at 6.8 µM; actives 61% (n = 3,400);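 active = mean activation across triplicate tests above the threshold derived from the earlier primary screen, cut at about 5.5% in these data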
# hgDAF12 ag = confirmation of H. glycines DAF-12 agonists; shares compounds with hgDAF-12 ag; HEK293 GAL4-hgDAF12 luciferase reporter, agonist mode; percent of butyrate response; activation, % at 6.8 µM; actives 80% (n = 3,300); AID 743050;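 active = mean activation over triplicate wells above the hit cutoff derived from the earlier primary screen, cut at about 11% in these data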
# LXR ag 2 = activates human LXR-beta, counter-screen for DAF-12 agonists. shares compounds with hgDAF-12 ag. HEK293 Gal4-LXR luciferase reporter, 24 h. activation, % at 6.8 µM. 3,300 tested, under 10 active;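 active = mean activation of the triplicate above a set limit carried over from the primary screen, none filed active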
# Hits are given with their value; - = inactive; . = no result given. An excerpt weighted towards active compounds, which were near 3.4% of everything screened.
SMILES,hgDAF-12 ag,NF-kB neuron act,APP 5'UTR act,hcDAF-12 act,ssDAF-12 act,LXR ag,hcDAF12 ag,hgDAF12 ag,LXR ag 2
CN=Cc1sc2ccccc2c1O,-,-,-,-,-,.,.,.,.
CCCNCc1nnc(-c2ccccc2Cl)o1,-,-,-,-,-,.,.,.,.
COc1ccc(-c2cc(=O)c3ccccc3o2)cc1,20,.,.,9.0,-,-,8.2,15,-
O=C(c1ccccc1)c1ccc(N2CCNCC2)cc1,.,-,-,.,.,.,.,.,.
O=C(N/N=C/c1cc(Br)cs1)c1ccc2c(c1)OCCO2,15,.,.,6.6,-,-,-,24,-
O=C(c1cccnc1Cl)N1CCC(Oc2cccnc2)CC1,-,.,.,-,-,.,.,.,.
Cc1cc(C)n2nc(SCC(=O)Nc3ccc(F)cc3)nc2n1,-,-,-,-,-,.,.,.,.
CC1(C)CC(/C=C/c2ccccc2)=Nc2ccccc2N1,19,.,.,7.6,1.8,-,-,-,-
CCC(c1c[nH]c2ccccc12)c1cn(C)c2ccccc12 (configuration not stated),-,.,.,-,-,.,.,.,.
COc1ccc(-c2ccc3ccccc3n2)cc1,24,10,206,9.6,-,-,11,17,-
COC(=O)[C@]12C[C@H](CC(=O)N3CCN(C(=O)c4ccco4)CC3)C(=O)N(Cc3ccc(Cl)cc3Cl)C1=C[C@H](C(C)C)O[C@@H]2C1CC1,-,.,.,-,-,.,.,.,.
COC(=O)[C@]12C[C@H](CC(=O)NCCCCc3ccccc3)C(=O)N(Cc3ccco3)C1=C[C@H](COCc1ccccc1)O[C@@H]2C,-,.,.,-,-,.,.,.,.
C/C(C=Nn1c(-c2ccc(F)cc2)n[nH]c1=S)=C/c1ccco1,-,.,.,-,-,.,.,.,.
Cc1nn(-c2ccccc2)c(Cl)c1/C=N/Nc1ccc(Cl)c(C(=O)O)c1,24,10,-,9.9,1.2,-,11,27,-
CN(C)c1ccc(C=Nc2ccccc2)cc1,-,-,-,-,-,.,.,.,.
O=C(c1ccccc1)n1c(=S)nc2ccccn21,16,.,.,15,1.1,-,14,17,-
CCc1nc(N2CCN(C(=O)c3ccccc3)CC2)c2c3c(sc2n1)CCCC3,-,-,-,-,-,.,.,.,.
Cn1c(/N=C(\N)c2ccccc2)nc2ccccc21,21,.,.,14,1.7,-,17,20,-
O=C(N1CCCC1)n1ncc(-c2ccc(-c3ccccc3)cc2)n1,-,.,.,-,-,.,.,.,.
COC(=O)[C@@]12CCCCC3=C1N(CCC3)C(=O)[C@H]2CC(=O)NCCCN1CCCC1=O,-,.,.,-,-,.,.,.,.
COc1cc(OC)cc(C(=O)NCC(=O)OCc2nc3ccccc3s2)c1,14,-,140,11,1.8,-,11,13,-
O=C(OCc1nc2ccccc2s1)c1cccs1,17,-,-,10,1.8,-,13,11,-
COc1ccccc1NS(=O)(=O)c1cccc(C(=O)OCC(=O)Nc2cc(C)on2)c1,-,-,-,-,-,.,.,.,.
N#Cc1nc(-c2ccc(F)cc2)oc1NCc1ccco1,-,.,.,-,-,.,.,.,.
CC(=O)C1(C(=O)NCc2ccccc2)CC(c2ccccn2)=NO1 (configuration not stated),-,.,.,-,-,.,.,.,.
SMILES,hgDAF-12 ag,NF-kB neuron act,APP 5'UTR act,hcDAF-12 act,ssDAF-12 act,LXR ag,hcDAF12 ag,hgDAF12 ag,LXR ag 2
CCCCCCCCN1C(=O)[C@@H](CC(=O)NCCCN2CCCC2=O)C[C@@]2(C(=O)OC)C1=C[C@H](COCc1ccccc1)O[C@@H]2C,-,.,.,-,-,.,.,.,.
O=C(Nc1cnc2ccccc2c1)c1ccco1,15,6.2,157,7.1,-,-,-,18,-
Brc1ccc(-c2noc(C3CCCCC3)n2)cc1,-,-,-,-,-,.,.,.,.
Clc1ccc(OCc2cc(-c3ccccc3)no2)c(Cl)c1,15,4.5,188,7.2,0.9,-,10.0,-,-
COc1cccc(C(=O)O/N=C(\N)c2ccc(C)cc2)c1,16,.,.,9.7,-,-,7.2,20,-
Fc1ccc(-n2nnc(-c3cccnc3Cl)n2)cc1,17,5.8,149,7.2,-,-,-,17,-
O=C(N/N=C/c1cccnc1)c1ccc2c(c1)OCO2,-,.,.,-,-,.,.,.,.
Cc1[nH]c2ccccc2c1/C=N/NC(=O)CNC(=O)c1cccs1,-,.,.,-,-,.,.,.,.
Cc1sc2nc(COC(=O)CNC(=O)c3ccc(F)cc3Cl)[nH]c(=O)c2c1C,-,.,.,-,-,.,.,.,.
O=C(N/N=C/c1cccc(O)c1)c1ccc2c(c1)OCCO2,18,.,.,13,1.1,-,8.5,18,-
C=CCn1c(C)cc(C(=O)CN2NS(=O)(=O)c3ccccc3C2=O)c1C,15,-,-,8.8,1.8,-,5.8,-,-
O=C(O)c1ccc(N/N=C/c2ccncc2)cc1,-,.,.,-,-,.,.,.,.
O=C1c2ccccc2-c2nc3ccccc3cc21,15,.,.,7.9,1.0,-,9.9,17,-
C#CCOCCOCCOCCNc1nc(N2CCN(C(=O)Cn3cc(CCCN=C(N)N)nn3)CC2)nc(N2CCN(C(=O)[C@H](CCCCN)n3cc(CCC(=O)O)nn3)CC2)n1,-,.,.,-,-,.,.,.,.
COc1cccc(C(=O)OCC(=O)c2c[nH]c3ccccc23)c1OC,-,.,.,-,-,.,.,.,.
Cc1c(C(=O)Nc2ccccn2)oc2ccccc12,14,4.5,153,13,3.3,-,17,23,-
Cc1ccc(NC(=O)COc2ccccc2[N+](=O)[O-])nc1,18,5.5,-,7.3,1.7,-,9.3,12,-
Cc1ccc(OC(=O)c2cccc(S(=O)(=O)N(C)C)c2)c(-n2nc3ccccc3n2)c1,-,-,-,-,-,.,.,.,.
Cn1c(N/N=C/c2cc3ccccc3nc2Cl)nc2ccccc21,15,-,-,12,1.4,-,11,17,-
COc1ccccc1C(=O)O/N=C(\N)c1ccc(Cl)cc1,18,5.4,-,9.2,1.4,-,6.3,14,-
COc1cc(NC(=O)c2ccccn2)cc(OC)c1OC,-,-,-,-,-,.,.,.,.
COc1ccc(C(=O)c2coc3ccc(OC(C)=O)cc23)cc1,14,.,.,7.3,-,-,8.1,23,-
O=c1oc2cc(O)ccc2cc1-c1ccccc1,-,.,.,-,-,.,.,.,.
CN1CCS/C1=C/C=C1\SC(=S)N(CC(=O)O)C1=O,-,-,-,-,-,.,.,.,.
O=C(OCc1ccccc1)N1CCC2CC1c1ccc(N3CCOCC3)cc12 (configuration not stated),-,.,.,-,-,.,.,.,.

# Compound activity from PubChem.
